Assay outcomes: PubChem, National Center for Advancing Translational Sciences (NCATS)
DRV1 agonist: agonists of human resolvin D1 receptor DRV1 (GPR32); actives 2.5% (n = 48,000); activation, % at 76.9 µM; AID 1346428; CHO-K1 GPR32 beta-arrestin PathHunter luminescence, 90 min; zero percent set by DMSO-only wells; O75388;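 active means activation of at least 60% and not above a set upper limit, about 1 call in 100 departs from these limits; inconclusive means activation of 40% to 60%, or above that upper limit; inactive means activation under 40%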
Target sequence (O75388 whole entry, looked up): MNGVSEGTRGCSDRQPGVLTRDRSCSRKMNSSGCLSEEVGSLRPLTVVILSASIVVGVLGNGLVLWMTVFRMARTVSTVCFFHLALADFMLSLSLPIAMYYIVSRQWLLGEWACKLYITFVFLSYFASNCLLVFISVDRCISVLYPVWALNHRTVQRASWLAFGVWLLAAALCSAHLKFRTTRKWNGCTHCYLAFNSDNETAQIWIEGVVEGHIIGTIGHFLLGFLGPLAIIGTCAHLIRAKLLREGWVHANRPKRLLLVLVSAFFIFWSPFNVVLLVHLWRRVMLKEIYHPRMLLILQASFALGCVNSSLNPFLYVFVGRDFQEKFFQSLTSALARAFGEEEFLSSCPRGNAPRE
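CHO-K1 cells stably expressing ProLink-tagged GPR32 and Enzyme Activator-tagged beta-arrestin were seeded at 2,500 cells/well overnight, exposed to compounds for 90 min at 37 °C, then read by beta-Gal complementation chemiluminescence after 1 h detection reagent.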
UDG counter: blocks uracil-DNA glycosylase in AID counter-screen. FRET deamination/UDG coupled assay, UDG read, 4 h. Potency, µM (highest dose often 115 µM), most hits filed as inhibitors. actives 0.14% (n = 91,000); further: nearly all actives have a fitted effect of over 65% in size
AID inhibitor: inhibitors of human activation induced cytidine deaminase | Potency, µM (doses to about 115 µM), actives largely listed as inhibitors | actives 0.32% (n = 91,000) | Q9GZX7 | AID deamination FRET fluorescence, UDG-coupled, 4 h; further: nearly all actives have a fitted effect of over 25% in size
Target sequence (Q9GZX7 whole entry, looked up): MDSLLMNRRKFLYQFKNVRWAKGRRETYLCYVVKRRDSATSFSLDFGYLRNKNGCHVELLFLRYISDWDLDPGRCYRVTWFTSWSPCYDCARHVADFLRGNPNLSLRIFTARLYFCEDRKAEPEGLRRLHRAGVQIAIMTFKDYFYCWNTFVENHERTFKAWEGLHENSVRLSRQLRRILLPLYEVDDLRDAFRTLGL
Numbers stand for hits; ! = not active in a repeat. The full list was thinned out, with hits kept by preference. Unless noted, the call rests on the fitted dose curve; in most records, active means well fitted curve in the direction sought with a large enough effect; inconclusive means small, poorly fitted or top-dose-only effect, or another doubt; inactive means no such curve, though single readings can be large; an effect the other way counts as inactive or inconclusive.

For CCOC(=O)N1CCc2c(sc(NCc3ccc(OC)c(OC)c3OC)c2C(=O)Nc2ccc(OC)cc2OC)C1 the results were DRV1 agonist 85.5, UDG counter inconclusive and AID inhibitor inactive.
For CC(C)Oc1ccc(C(=O)NCCc2csc(-c3cccc(F)c3)n2)cc1 the results were DRV1 agonist inactive, UDG counter inactive and AID inhibitor 45µM.
Screening CCCOc1ccc(-c2nn(-c3ccccc3)cc2C2NC(=O)NC(C)=C2C(=O)OC)cc1 (configuration not stated) returned DRV1 agonist inactive, UDG counter inactive and AID inhibitor inconclusive.
For Cc1ccc(CNC(=O)c2ccc(-c3nc(CS(=O)c4ccccc4)c(C)o3)cc2)cc1 (configuration not stated) the results were DRV1 agonist inactive, UDG counter inactive and AID inhibitor inactive.
Screening Cc1cc(C)n2nc(SCC(=O)Nc3ccccc3)nc2n1 returned DRV1 agonist inactive, UDG counter inactive and AID inhibitor inactive.
`CN(C)CCCN1c2ccccc2Sc2ccc(Cl)cc21` gave DRV1 agonist 63!, UDG counter inactive and AID inhibitor inactive.
For COc1ccc(OCCOC(=O)CCC(=O)c2ccc3c(c2)OCCO3)cc1 the results were UDG counter inactive and AID inhibitor inactive.
O=C(Cc1ccsc1)OCC(=O)c1ccc2c(c1)OCCO2 was read as UDG counter inactive and AID inhibitor inactive.
`CCOc1ccc(CCNC(=O)c2ccc(-c3nc(CSc4ccc(C)cc4)c(C)o3)cc2)cc1` gave DRV1 agonist inactive, UDG counter inactive and AID inhibitor inactive.
For COc1ccccc1C1c2c(-c3ccc(Cl)cc3)n[nH]c2C(=O)N1c1ccc(C)cc1 (configuration not stated) the results were DRV1 agonist inactive, UDG counter inactive and AID inhibitor inactive.
`Cc1ccc(C2CCCN2Cc2ccc(C#N)cc2)cc1` (configuration not stated) gave UDG counter inactive and AID inhibitor inactive.
`Cc1ccc(NC(=O)Nc2ccc3nc(N4CCN(C)CC4)cc(C)c3c2)cc1F` gave DRV1 agonist 93.6, UDG counter inactive and AID inhibitor inactive.
`Cc1ccc(NC(=O)/C(C#N)=C/c2ccc(-c3ccc(Cl)c(C(=O)O)c3)o2)cc1C` gave DRV1 agonist inactive, UDG counter inconclusive and AID inhibitor 79µM.
`Clc1ccc(Nc2nnc(Cc3ccncc3)c3ccccc23)cc1` gave DRV1 agonist 72.
CC(=O)NCCc1ccc(C(=O)COC(=O)c2ccc(C)cc2O)s1 was read as UDG counter inactive and AID inhibitor inactive.
CCNC(=S)N/N=C1\CC2CC=CC12 (configuration not stated) was read as UDG counter inactive and AID inhibitor inactive.
For Cc1ccccc1-c1nnc(SCc2cn3cccc(C)c3n2)o1 the results were UDG counter inactive and AID inhibitor inactive.
Screening COc1cccc(N2CCN(C(=O)c3ccc4c(Cl)c5c(nc4c3)CCCC5)CC2)c1 returned DRV1 agonist inactive, UDG counter inactive and AID inhibitor 20µM.
O=C(Nc1cccc(C(F)(F)F)c1)c1cccc(C(=O)Nc2cccc(C(F)(F)F)c2)c1 was read as DRV1 agonist inconclusive, UDG counter inactive and AID inhibitor inactive.
`COc1ccc2ccc(OC(=O)c3ccccc3)cc2c1` gave UDG counter inactive and AID inhibitor inactive.
For CC(C)(C)OC(=O)N1CCC(c2c(C(=O)N3CCN(c4ccccc4F)CC3)cnn2-c2ccccc2Cl)CC1 the results were DRV1 agonist inactive, UDG counter inconclusive and AID inhibitor 50.1µM.
Screening N=C(N)N1CCN(c2ccccc2)CC1 returned UDG counter inactive and AID inhibitor inactive.
CCCC1(C)NC(=O)N(Cc2coc(-c3cccs3)n2)C1=O (configuration not stated) was read as UDG counter inactive and AID inhibitor inactive.
For Cc1ccc(-c2cc(C(=O)OCC(=O)N3CCCC3)c3ccccc3n2)o1 the results were UDG counter inactive and AID inhibitor inactive.
CCN1CCc2nc3sc(C(=O)Nc4cccc(Cl)c4C)c(N)c3cc2C1 was read as DRV1 agonist 121, UDG counter inactive and AID inhibitor inactive.
`Fc1ccccc1Cc1cn2cc(-c3ccc(Cl)cc3)nc2s1` gave DRV1 agonist 68.2, UDG counter inactive and AID inhibitor inactive.
CCOC(=O)c1c(C)[nH]c(C(=O)C(C)N(C)Cc2ccccc2Cl)c1C (configuration not stated) was read as UDG counter inactive and AID inhibitor inconclusive.
Screening O=C(CCS(=O)(=O)c1nc(-c2cccs2)cc(C(F)(F)F)n1)Nc1ccc(OC(F)(F)F)cc1 returned DRV1 agonist inactive, UDG counter inactive and AID inhibitor 10µM.
`COc1ccc(C(=O)Nc2ccc3nc(N4CCC(C)CC4)cc(C)c3c2)cc1` gave DRV1 agonist inactive, UDG counter inactive and AID inhibitor inactive.
`Cc1ccc(CNS(=O)(=O)c2ccc3[nH]c4c(c3c2)CCCCC4)cc1` gave DRV1 agonist inconclusive, UDG counter inactive and AID inhibitor inactive.
`Fc1cccc(CN2CCc3nc(Nc4ccc5c(c4)OCCO5)ncc3C2)c1F` gave DRV1 agonist inactive, UDG counter inactive and AID inhibitor inactive.
O=C(NCCc1ccc(Cl)cc1)c1ccc(CS(=O)(=O)Cc2ccc(Cl)cc2)o1 was read as DRV1 agonist inactive, UDG counter inactive and AID inhibitor inactive.
For COCCn1c(=O)c2c(nc(-n3nc(C)cc3C)n2CCCc2ccccc2)n(C)c1=O the results were UDG counter inactive and AID inhibitor inactive.
Screening CCC1CCc2nc3sc(C(=O)Nc4ccc(C)cc4C)c(N)c3cc2C1 (configuration not stated) returned DRV1 agonist 69, UDG counter inactive and AID inhibitor inactive.
For CC(NC(=O)CCCc1nc2ccccc2o1)c1ccccc1 (configuration not stated) the results were UDG counter inactive and AID inhibitor inactive.
`O=C(Nc1cccc(Cl)c1)C1CCN(S(=O)(=O)Cc2ccccc2)CC1` gave DRV1 agonist 115.5, UDG counter inactive and AID inhibitor inactive.
For Cc1ccc(-c2nc(-c3cccs3)c(-c3cccs3)[nH]2)cc1 the results were DRV1 agonist inactive, UDG counter inactive and AID inhibitor inactive.
Screening CC(C)Oc1cccc(NC(=O)C2CCN(S(=O)(=O)Cc3ccccc3)CC2)c1 returned DRV1 agonist inactive, UDG counter inactive and AID inhibitor inactive.
For COc1ccc2c(c1)CCc1sc(NC(=O)c3cccc(Br)c3)nc1-2 the results were DRV1 agonist inactive, UDG counter inactive and AID inhibitor inactive.
Cn1nc(-c2ccc(N3CCCCC3)c(NC(=O)c3ccc(Cl)cc3)c2)c2ccccc2c1=O was read as DRV1 agonist inactive, UDG counter inactive and AID inhibitor inactive.
Screening O=C(NC1CCCc2ccccc21)c1csc2c1CCCC2 (configuration not stated) returned UDG counter inactive and AID inhibitor inactive.
CS(=O)(=O)N(CC(=O)Nc1ccc(Br)cc1)c1ccccc1Br was read as DRV1 agonist 60.8, UDG counter inactive and AID inhibitor inactive.
Screening Cc1cc(S(=O)(=O)Nc2ccc(O)c(Sc3nc4ccccc4s3)c2)ccc1Cl returned DRV1 agonist 101, UDG counter inactive and AID inhibitor inactive.
